# The whole screen tested about 96,000 compounds, of which about 20,000 (21%) were called active.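 Rule for the calls: active = CYP2C19 inhibition above a set limit at 5 µM in the primary screen (cut at about 50% in these data); inactive = the rest.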 These entries were drawn from the full list.
# Molecular target: Cytochrome P450 2C19 (Homo sapiens) (UniProt P33261)
# Assay: blockers of cytochrome P450 2C19 activity – biochemical, luminescence, ADME assay, primary screen (AID 778);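 note: plate controls were negative control wells for no effect and 2.5 mM tranylcypromine positive control for full effect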
# Details: CYP2C19 Supersomes, luciferin-H EGE luminescence, 30 min; at 5 µM; stronger effect = higher value
# Cytochrome P450 2C19 (Homo sapiens), sequence (P33261 whole entry, looked up): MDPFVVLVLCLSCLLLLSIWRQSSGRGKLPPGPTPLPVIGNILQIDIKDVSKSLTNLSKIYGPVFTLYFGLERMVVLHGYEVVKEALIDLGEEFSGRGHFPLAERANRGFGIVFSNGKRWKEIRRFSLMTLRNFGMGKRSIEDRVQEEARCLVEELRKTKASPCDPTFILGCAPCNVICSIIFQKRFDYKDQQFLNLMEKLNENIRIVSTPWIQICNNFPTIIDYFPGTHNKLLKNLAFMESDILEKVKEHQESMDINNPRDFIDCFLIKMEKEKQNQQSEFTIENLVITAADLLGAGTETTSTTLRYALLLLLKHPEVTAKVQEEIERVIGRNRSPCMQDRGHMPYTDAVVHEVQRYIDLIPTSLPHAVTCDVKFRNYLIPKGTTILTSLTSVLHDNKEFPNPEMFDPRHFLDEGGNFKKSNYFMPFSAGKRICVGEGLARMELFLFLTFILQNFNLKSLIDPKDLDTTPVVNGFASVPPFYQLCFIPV
row,Compound,inhibition
1,CCOc1cc2[nH]c(=S)n(Cc3ccc(C(=O)NCCOC)cc3)c(=O)c2cc1OCC,-10.8% (inactive)
2,CCC1=[N+]([O-])C(C)(/C(C)=N\O)N(O)C1(C)C (stereo unspecified),23.5% (inactive)
3,O=C(O)c1ccc(COCC(F)(F)F)cc1,-5.4% (inactive)
4,CC(C)(C)NC(=O)Cn1cnc([N+](=O)[O-])n1,6.1% (inactive)
5,COc1ccc(-c2nc3ccccc3n2CCC(C)C)cc1OC,61.3% (active)
6,CCOC(=O)CSc1nnc(CNc2nc(-c3ccccc3)cs2)n1C,35% (inactive)
7,Cc1cc(C)c2c(c1)cc(C)c1nnc(SCC(=O)Nc3cc(C)on3)n12,12.6% (inactive)
8,CCS(=O)(=O)N1CCCC(C(=O)NCCCN(C)Cc2ccccc2)C1 (stereo unspecified),-3% (inactive)
9,Cc1cccc(C(=O)Nc2ccccc2-c2nnn(CC(=O)Nc3ccc4c(c3)OCCO4)n2)c1,-12.5% (inactive)
10,CCCC(C(=O)N1CCOCC1)N1C(=O)C2C3C=CC(C3)C2C1=O (stereo unspecified),-3.8% (inactive)
11,CCCCn1nc(C(=O)N2CCc3ccccc32)c2ccccc2c1=O,69.6% (active)
12,O=c1cccc(-c2ccc(Br)cc2)o1,-9.6% (inactive)
13,Cc1ccc(C)c(NC(=O)CSc2nnc(Cc3cccn3C)n2-c2ccc(F)cc2)c1,15.6% (inactive)
14,CC(=O)c1c(C)[nH]c(C(=O)NCc2ccc(C)cc2)c1C,43.8% (inactive)
15,Cc1cc(C)nc(N(C#N)CC(=O)Nc2ccccc2)n1,-2.6% (inactive)
16,O=C1c2ccccc2C(=O)N1CCCc1nc(-c2ccccc2)no1,9.5% (inactive)
17,CCOC(=O)N1CCN(C(=O)c2n[nH]c(=O)c3ccccc23)CC1,-2.6% (inactive)
18,CC(CN1CCCCC1)OC(=O)c1ccccc1Cl (stereo unspecified),38.8% (inactive)
19,CC(=O)Oc1ccc(C(C)=O)c2c1OCCO2,12.1% (inactive)
20,COc1cccc(C(=O)Nc2ccc(N3CCCC3)cc2)c1,48.4% (inactive)
21,CN=C1S/C(=C\c2ccc(Sc3ccc(Cl)cc3)o2)C(=O)N1C,7.4% (inactive)
22,Cc1nn(-c2ccccc2)c(CC(C)(C)C(=O)O)c1C(=O)O,7.2% (inactive)
23,C/C(=N/NC(=O)c1cc(Cl)ccc1O)C12CC3CC(CC(C3)C1)C2,0.2% (inactive)
24,CCOC(=O)c1c(C)nc(-c2ccccc2)nc1NC(=O)C(C)C,37.3% (inactive)
25,O=C(COC(=O)CCc1c[nH]c(=O)[nH]1)Nc1ccccc1Cl,-10% (inactive)
26,Cc1ccc(CNC(=O)CCCNC(=O)c2ccc(Cl)cc2)n1C,60.2% (active)

row,Compound,inhibition
1,COc1ccc(C(=O)NC(=S)NNC(=O)CCc2ccccc2)cc1,-0.6% (inactive)
2,C=CCn1c(C2CC(=O)N(c3ccc(C)cc3)C2)nc2ccccc21 (stereo unspecified),76.7% (active)
3,CCC(C)(C)n1nnnc1C(c1cccs1)N1CCN(c2nc3ccccc3s2)CC1 (stereo unspecified),49.9% (inactive)
4,Nc1cc(=O)nc(SCc2ccccc2)n1Cc1ccco1,32.6% (inactive)
5,CCOC(=O)N1CCN(C(=O)CSc2nnc(-c3c[nH]c4ccccc34)n2CCOC)CC1,4.5% (inactive)
6,O=C(COc1ncnc2c(Cl)cc(Cl)cc12)N1CCN(S(=O)(=O)c2ccccc2)CC1,-6.9% (inactive)
7,CCCCN=C(N)/C(C(=O)OCC)=C(\O)c1ccc(OC)cc1,54.8% (active)
8,Nc1nnc(SCCN2C(=O)c3ccccc3S2(=O)=O)s1,29% (inactive)
9,COc1ccc2c(c1)CCc1c(C(=O)Nc3c(C)n(C)n(-c4ccccc4)c3=O)noc1-2,25.7% (inactive)
10,COCCCNC(=O)COc1cc(C)c(Cl)c(C)c1,86.2% (active)
11,O=C(c1ccccc1)c1cccn1CC(=O)N1CCN(c2ccc(F)cc2)CC1,33.3% (inactive)
12,O=C(Nc1sc2c(c1-c1nc3ccccc3[nH]1)CCCC2)C1CC1,9.4% (inactive)
13,CCOc1nc(-c2ccc(OC)cc2)ccc1-c1noc(-c2cc(OC)c(OC)c(OC)c2)n1,8% (inactive)
14,CCC(=O)Nc1nc(OC)cc(OC)n1,2.1% (inactive)
15,Cc1cccc(-n2cnc(C(=O)Nc3cccnc3)c2)n1,57% (active)
16,N#Cc1c(N)sc2c1CCN(C(=O)OCc1ccccc1)C2,92.8% (active)
17,C=CCOc1c2ccc(C(=O)N(CC)c3ccc(OC)cc3)cc2nn1C,44.1% (inactive)
18,C/C=C/C(=O)OCC(=O)Nc1ccc(F)cc1Cl,16.4% (inactive)
19,Cc1ccc(S(=O)(=O)c2nc(NCCCn3ccnc3)sc2Cl)cc1,99.4% (active)
20,COc1ccc(C2CC(=O)n3c(nc4ccccc43)S2)cc1OC (stereo unspecified),11.9% (inactive)
21,COC(=O)c1ccc(CSc2nncn2C)cc1,39.9% (inactive)
22,CCN1CCCC1CNC(=O)Cn1cnc2ccc(S(=O)(=O)N3CCC(C)CC3)cc2c1=O (stereo unspecified),-0.8% (inactive)
23,O=C1c2ccccc2C(Nc2ccc3c(c2)OCCO3)N1Cc1ccco1 (stereo unspecified),72.9% (active)
24,CCOc1ccc2nc(N3CCCN(C(=O)Nc4ccccc4C)CC3)c(C#N)cc2c1,89.4% (active)
25,O=C(CC(NS(=O)(=O)c1ccc(Cl)cc1)c1ccco1)NC1CCCC1 (stereo unspecified),62.5% (active)
26,Cc1ccnc(N2C(=O)c3ccccc3C2Nc2ccc3c(c2)OCCO3)c1 (stereo unspecified),93.2% (active)

row,Compound,inhibition
1,CCN(Cc1cc2cc(C)ccc2[nH]c1=O)S(=O)(=O)c1ccccc1,31.8% (inactive)
2,Cc1nc2ccccc2cc1OCc1ccc(F)cc1,17.6% (inactive)
3,Fc1ccc(CNc2nc3ccccc3n3nnnc23)cc1,6% (inactive)
4,O=C1OC(c2ccc(Cl)cc2)=N/C1=C\c1cccnc1,33.1% (inactive)
5,O=C(CSc1n[nH]c(-c2cccnc2)n1)Nc1ccnc2ccccc12,15% (inactive)
6,Cc1cc(NC(=O)CCC2COc3ccccc3O2)no1 (stereo unspecified),23.1% (inactive)
7,Cc1cc(N2CCN(Cc3ccc4c(c3)OCO4)CC2)n2ncnc2n1,8.7% (inactive)
8,CCC(C)n1c(-c2cc(OC)c(OC)c(OC)c2)nc2nc3ccccc3nc21 (stereo unspecified),92.6% (active)
9,CCOC(=O)c1c(C)[nH]c(C(=O)NCc2ccccc2OC)c1C,44.3% (inactive)
10,COc1ccc(-c2oc3ncn(Cc4ccco4)c(=N)c3c2-c2ccc(OC)cc2)cc1,33.8% (inactive)
11,CCOC(=O)c1cc(NC(=O)SCC(=O)O)c(C)nc1C,24.3% (inactive)
12,CCC(=O)Nc1ccc(C(=O)Nc2cccc(OC)c2)cc1,-0.7% (inactive)
13,COc1ccc(CCNC(=O)COC(=O)c2ccc[nH]c2=O)cc1,-10.2% (inactive)
14,Cc1cccn2c(=O)c(/C=C(\C#N)S(=O)(=O)c3ccc(Cl)cc3)c(N3CCC(C(N)=O)CC3)nc12,86.2% (active)
15,Cc1ccccc1-c1nc(CS(=O)(=O)CC(=O)N2CCc3ccccc3C2)c(C)o1,69.4% (active)
16,CSc1ccc(C#N)cc1NC(=O)c1ccc(Cl)cc1,3% (inactive)
17,Cc1cc(C)n(C(=O)c2ccc(S(=O)(=O)N3CCCC3)cc2)n1,68.7% (active)
18,O=C(O)c1cc(S(=O)(=O)N2CCCCCC2)c(Cl)cc1Cl,0% (inactive)
19,COc1ccc(C(=O)Nc2c(N)nc(SCC(=O)N3CCC(C)CC3)[nH]c2=O)cc1OC,-6.9% (inactive)
20,O=C1c2cccnc2C(Nc2ccc(S(=O)(=O)N3CCCCCC3)cc2)N1Cc1ccccc1 (stereo unspecified),40.6% (inactive)
21,O=C(CCCN1C(=O)CSc2ncccc21)N1CCN(c2cccc(C(F)(F)F)c2)CC1,34% (inactive)
22,Cc1oc2nc(SCC(=O)NCc3cccnc3)nc(N)c2c1C,8% (inactive)
23,CCOC(=O)c1[nH]c2ccccc2c1N=C(C)N(CC)CC,-9.4% (inactive)
24,CN(C)C(=O)c1cc(Br)ccc1Cl,4% (inactive)
25,CCN(CC)C(=O)C1CCC(C)(C(=O)O)C1(C)C (stereo unspecified),-4.4% (inactive)
26,CC1(C)CC(=O)c2sc(N)nc2C1,23.6% (inactive)

row,Compound,inhibition
1,CC1=NN(C(C)C)C(=O)C1,-6.9% (inactive)
2,CCCc1[nH]nc2c1C(c1c(C)nn(-c3ccccc3)c1Cl)C(C#N)=C(N)O2 (stereo unspecified),49.2% (inactive)
3,Cn1c(C(=O)NCCCN2CCN(c3cccc(Cl)c3)CC2)cc2c(=O)n(C)c3ccccc3c21,18% (inactive)
4,Cc1ccc(S/C(=N\S(=O)(=O)c2ccc(Cl)cc2)c2ccccc2)cc1,24.1% (inactive)
5,Cc1ccc(S(=O)(=O)Cn2nnnc2CN2CCN(Cc3ccc4c(c3)OCO4)CC2)cc1,24.5% (inactive)
6,CCCc1cc(=O)oc2c(C)c(O)c(CN3CCCCC3)cc12,44.5% (inactive)
7,Cn1c(=O)c2cn(-c3cccc4ccccc34)cc2n(C)c1=O,49.2% (inactive)
8,O=C(O)CCC(=O)NCc1ccc2[nH]c3c(c2c1)CCCC3,-16.4% (inactive)
9,COc1ccc2c(Cl)c(C(=O)NCc3ccco3)sc2c1,18.6% (inactive)
10,COc1ccc(N2C(=O)C3CCCN3C2c2cccc(OC)c2)cc1 (stereo unspecified),30.1% (inactive)
11,O=C1NC2(CCCCC2)N=C1c1ccccc1,25% (inactive)
12,Cc1ccc(N2CCN(S(=O)(=O)N(C)C)CC2)cc1Cl,59.1% (active)
13,COc1cc(C(=O)OC(C)C(=O)NCC2CCCCC2)cc(NC(=O)c2ccco2)c1OC (stereo unspecified),38.3% (inactive)
14,O=C(CC(O)(C(F)(F)F)C(F)(F)F)Nc1ccc(Cl)c(Cl)c1,77% (active)
15,CCC(=O)Nc1nc2ccccc2n1Cc1ccccc1C,49.7% (inactive)
16,O=C(CSc1nc2ncccc2[nH]1)Nc1ccc2c(c1)OCCO2,82.3% (active)
17,O=C(CN1C(=O)COc2ccccc21)NCCN1CCc2ccccc2C1,53.3% (active)
18,CCOc1cccc(C(=O)Nc2cccnc2)c1,-3.6% (inactive)
19,CN(C(=O)CC(NC(=O)c1ccccc1)(c1ccccc1)c1ccccc1)c1ccccc1,36.4% (inactive)
20,CCCCCCCCOC1OC(CO)C(O)C(O)C1NC(C)=O (stereo unspecified),-4.2% (inactive)
21,CCCCNC(=O)C(=O)c1ccccc1NC(C)=O,13% (inactive)
22,CCC(=O)c1cc2c(cc1NC(=O)c1cccs1)OCCO2,-6.1% (inactive)
23,Cc1oc(CC(C)C)c(CN2CCCC2)c1C(=O)O,-15.6% (inactive)
